# Results taken from PubChem BioAssay (EPA / NIEHS).
# Active and inactive are the calls of the source. How the source made its calls: active means hit-call score of the fitted dose curve at least 0.9, where 1 is the maximum; inactive means score below 0.9.
# Legend:
# Conditions in all cases: mRNA level, 48 h; actives raise or lower the signal
# [1] = read-out: growth arrest and DNA damage 45 (GADD45B), GADD45B (gene 4616); assay: LTEA_HepaRG_GADD45B: Life Technologies and Expression Analysis (LTEA) Assay for growth arrest and DNA damage 45 (GADD45B) using HepaRG (AID 2283461)
# Outline: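 HepaRG, ~100,000 cells/well, 48 h plating; serum-free induction medium; cpd 100 uM top, half-log x8, 0.5% DMSO, duplicate, 48 h; lysis in RLT, RNA isolation, qRT-PCR; norm ACTB/GAPDH/POLR2A; bidirectional fit vs DMSO.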
# [2] = read-out: ABC Transporter (ABCC3), ABCC3 (gene 8714); assay: LTEA_HepaRG_ABCC3: Life Technologies and Expression Analysis (LTEA) Assay for ABC Transporter (ABCC3) using HepaRG (AID 2283462)
# Outline: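 Human HepaRG, 48 h dosing, 8-pt half-log series from 100 uM, 0.5% DMSO vehicle, duplicates. ABCC3 mRNA by TaqMan qRT-PCR, housekeeping-normalized; bidirectional curve fit vs DMSO.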
# [3] = read-out: ABC Transporter (ABCB11), ABCB11 (gene 8647); assay: LTEA_HepaRG_ABCB11: Life Technologies and Expression Analysis (LTEA) Assay for ABC Transporter (ABCB11) using HepaRG (AID 2283463)
# Outline: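 Differentiated human HepaRG cells in serum-free induction medium, dosed in duplicate for 48 h. Eight-point half-log series from 100 uM in 0.5% DMSO; ABCB11 mRNA by qRT-PCR, normalized to ACTB, GAPDH, POLR2A, fitted bidirectionally versus DMSO.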
# [4] = read-out: ABC Transporter (ABCC2), ABCC2 (gene 1244); assay: LTEA_HepaRG_ABCC2: Life Technologies and Expression Analysis (LTEA) Assay for ABC Transporter (ABCC2) using HepaRG (AID 2283464)
# Outline: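 HepaRG, 48 h post-plating; serum-free induction medium; cpd 8-pt, 100 uM top, half-log, 0.5% DMSO, duplicate, 48 h. Readout: ABCC2 mRNA by qRT-PCR, norm. ACTB/GAPDH/POLR2A. Bidirectional fit vs DMSO baseline.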
# [5] = read-out: Broad substrate specificity ATP-binding cassette transporter ABCG2 (Homo sapiens) (UniProt Q9UNQ0); assay: LTEA_HepaRG_ABCG2: Life Technologies and Expression Analysis (LTEA) Assay for ABC Transporter (ABCG2) using HepaRG (AID 2283465)
# Outline: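 Differentiated HepaRG cells were exposed for 48 h in serum-free induction medium to 8 half-log concentrations, top 100 uM, in 0.5% DMSO. ABCG2 mRNA was measured by qRT-PCR, normalized to ACTB, GAPDH and POLR2A, with bidirectional fitting versus DMSO.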
# [6] = read-out: ATP-citrate lyase (ACLY), ACLY (gene 47); assay: LTEA_HepaRG_ACLY: Life Technologies and Expression Analysis (LTEA) Assay for ATP-citrate lyase (ACLY) using HepaRG (AID 2283466)
# Outline: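 Differentiated HepaRG cells exposed 48 h in serum-free induction medium to eight half-log concentrations up to 100 uM in 0.5% DMSO, duplicates. Transcript measured by Fluidigm TaqMan qRT-PCR, normalized to ACTB, GAPDH, POLR2A; bidirectional fit versus DMSO.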
# [7] = read-out: Peroxisomal acyl-coenzyme A oxidase 1 (ACOX1) gene, ACOX1 (gene 51); assay: LTEA_HepaRG_ACOX1: Life Technologies and Expression Analysis (LTEA) Assay for Peroxisomal acyl-coenzyme A oxidase 1 (ACOX1) gene using HepaRG (AID 2283467)
# Outline: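 HepaRG cells, plated 48 h then switched to serum-free induction medium, were exposed in duplicate for 48 h to 8-point half-log concentrations up to 100 uM in 0.5% DMSO. ACOX1 mRNA was measured by qRT-PCR, normalized to ACTB/GAPDH/POLR2A, and fitted bidirectionally versus DMSO.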
# [8] = read-out: Alkaline Phosphatase, Placental (ALPP) gene, ALPP (gene 250); assay: LTEA_HepaRG_ALPP: Life Technologies and Expression Analysis (LTEA) Assay for Alkaline Phosphatase, Placental (ALPP) gene using HepaRG (AID 2283468)
# Outline: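 HepaRG, 48 h plating then 48 h dosing, serum-free induction medium, 0.5% DMSO. 8 conc, half-log, max 100 uM, duplicates. Endpoint: ALPP transcript by qRT-PCR, housekeeping-normalized; gain or loss fitted vs DMSO.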
# [9] = read-out: Bcl-2 (BAD) gene, BAD (gene 572); assay: LTEA_HepaRG_BAD: Life Technologies and Expression Analysis (LTEA) Assay for Bcl-2 (BAD) gene using HepaRG (AID 2283469)
# Outline: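 Differentiated HepaRG cells were exposed in duplicate in 0.5% DMSO for 48 h to eight-point half-log concentrations up to 100 uM. BAD mRNA was measured by Fluidigm TaqMan qRT-PCR, normalized to ACTB, GAPDH and POLR2A, and fitted bidirectionally against DMSO.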
# [10] = read-out: Bcl-2 (BAX) gene, BAX (gene 581); assay: LTEA_HepaRG_BAX: Life Technologies and Expression Analysis (LTEA) Assay for Bcl-2 (BAX) gene using HepaRG (AID 2283470)
# Outline: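 HepaRG (human liver), 48 h exposure, duplicate wells. 8-pt curve, half-log from 100 uM, 0.5% DMSO. BAX transcript by TaqMan qRT-PCR; ACTB/GAPDH/POLR2A normalization; gain or loss vs DMSO baseline.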
# [11] = read-out: adenosine kinase (ADK) gene, ADK (gene 132); assay: LTEA_HepaRG_ADK: Life Technologies and Expression Analysis (LTEA) Assay for adenosine kinase (ADK) gene using HepaRG (AID 2283471)
# Outline: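 ADK expression quantified by qRT-PCR, normalised to three housekeeping genes, after 48 h exposure of HepaRG cells to eight concentrations (top 100 uM, half-log steps, duplicate, 0.5% DMSO). Up- or down-regulation fitted relative to vehicle.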
# [12] = read-out: Alpha-fetoprotein (AFP) gene, AFP (gene 174); assay: LTEA_HepaRG_AFP: Life Technologies and Expression Analysis (LTEA) Assay for Alpha-fetoprotein (AFP) gene using HepaRG (AID 2283472)
# Outline: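 HepaRG, single lot; 48 h post-plating -> serum-free induction medium; cpd 8-pt, 100 uM top, half-log, 0.5% DMSO, duplicate, 48 h. RNA -> qRT-PCR AFP, norm ACTB/GAPDH/POLR2A. Bidirectional fit vs DMSO.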
# [13] = read-out: BCL2L11 (gene 10018); assay: LTEA_HepaRG_BCL2L11: Life Technologies and Expression Analysis (LTEA) Assay for Bcl-2 (BCL2L11) gene using HepaRG (AID 2283473)
# Outline: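 Read-out is BCL2L11 transcript level by qRT-PCR, normalized to three housekeeping genes and fitted bidirectionally against 0.5% DMSO vehicle. HepaRG cells received chemicals for 48 h in serum-free induction medium, 100 uM down in half-log dilutions.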
# [14] = read-out: Apolipoprotein A-V (APOA5) gene, APOA5 (gene 116519); assay: LTEA_HepaRG_APOA5: Life Technologies and Expression Analysis (LTEA) Assay for Apolipoprotein A-V (APOA5) gene using HepaRG (AID 2283474)
# Outline: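 Readout is APOA5 transcript level by qRT-PCR on Fluidigm dynamic arrays, normalized to three housekeeping genes. HepaRG cultures received chemicals for 48 h at up to 100 uM (half-log steps, 0.5% DMSO), with gain or loss scored relative to DMSO.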
# [15] = read-out: Apoptosis regulator Bcl-2 (Homo sapiens) (UniProt P10415); assay: LTEA_HepaRG_BCL2: Life Technologies and Expression Analysis (LTEA) Assay for Bcl-2 gene using HepaRG (AID 2283475)
# Outline: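 HepaRG, plated 48 h then switched to serum-free induction medium; dosed 48 h, 8 conc. (max 100 uM, half-log steps), duplicate, 0.5% DMSO. Lysis in RLT, RNA isolated, TaqMan qRT-PCR for BCL2; ACTB/GAPDH/POLR2A normalisation; bidirectional fit vs DMSO.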
# [16] = read-out: Bcl-2 (BID) gene, BID (gene 637); assay: LTEA_HepaRG_BID: Life Technologies and Expression Analysis (LTEA) Assay for Bcl-2 (BID) gene using HepaRG (AID 2283476)
# Outline: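 Transcript levels of BID, measured by qRT-PCR and normalized to three housekeeping genes, were fitted bidirectionally against DMSO controls. Cells were HepaRG, dosed 48 h at up to 100 uM.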
# [17] = read-out: Caspase-3 (Homo sapiens) (UniProt P42574); assay: LTEA_HepaRG_CASP3: Life Technologies and Expression Analysis (LTEA) Assay for cysteine-aspartic acid protease (CASP3) using HepaRG (AID 2283477)
# Outline: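 Read-out is CASP3 mRNA level by TaqMan qRT-PCR in human HepaRG cells after 48 h chemical exposure. Eight half-log concentrations topping at 100 uM were tested in 0.5% DMSO; gain or loss was fitted relative to DMSO.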
# [18] = read-out: Cytochrome P450 (CYP24A1), CYP24A1 (gene 1591); assay: LTEA_HepaRG_CYP24A1: Life Technologies and Expression Analysis (LTEA) Assay for Cytochrome P450 (CYP24A1) using HepaRG (AID 2283478)
# Outline: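 HepaRG, 48 h chemical exposure, 8-pt half-log CRC from 100 uM, 0.5% DMSO vehicle, duplicates. Endpoint: CYP24A1 mRNA by Fluidigm TaqMan qRT-PCR, normalized ACTB/GAPDH/POLR2A; gain/loss fit vs DMSO.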
# [19] = read-out: Cytochrome P450 (CYP1A2), CYP1A2 (gene 1544); assay: LTEA_HepaRG_CYP1A2: Life Technologies and Expression Analysis (LTEA) Assay for Cytochrome P450 (CYP1A2) using HepaRG (AID 2283479)
# Outline: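 CYP1A2 transcript induction or loss, quantified by Fluidigm qRT-PCR against three housekeeping genes, was fitted bidirectionally against 0.5% DMSO controls. Human HepaRG cells received eight half-log concentrations from 100 uM over 48 h.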
# [20] = read-out: cysteine-aspartic acid protease (CASP8), CASP8 (gene 841); assay: LTEA_HepaRG_CASP8: Life Technologies and Expression Analysis (LTEA) Assay for cysteine-aspartic acid protease (CASP8) using HepaRG (AID 2283480)
# Outline: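 Differentiated HepaRG cells in serum-free induction medium, 48 h exposure, eight-point half-log series from 100 uM in 0.5% DMSO, duplicates. CASP8 mRNA by qRT-PCR, normalized to ACTB, GAPDH, POLR2A; bidirectional fit versus DMSO.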
# Chain of Apoptosis regulator Bcl-2 (Homo sapiens) (P10415 whole entry, looked up): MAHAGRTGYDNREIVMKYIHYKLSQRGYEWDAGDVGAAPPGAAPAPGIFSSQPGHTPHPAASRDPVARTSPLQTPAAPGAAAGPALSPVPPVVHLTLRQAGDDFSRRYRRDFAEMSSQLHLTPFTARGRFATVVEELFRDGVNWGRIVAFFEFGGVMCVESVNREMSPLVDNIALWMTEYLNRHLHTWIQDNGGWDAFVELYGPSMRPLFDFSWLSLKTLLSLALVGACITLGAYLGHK
# Chain of Caspase-3 (Homo sapiens) (P42574 whole entry, looked up): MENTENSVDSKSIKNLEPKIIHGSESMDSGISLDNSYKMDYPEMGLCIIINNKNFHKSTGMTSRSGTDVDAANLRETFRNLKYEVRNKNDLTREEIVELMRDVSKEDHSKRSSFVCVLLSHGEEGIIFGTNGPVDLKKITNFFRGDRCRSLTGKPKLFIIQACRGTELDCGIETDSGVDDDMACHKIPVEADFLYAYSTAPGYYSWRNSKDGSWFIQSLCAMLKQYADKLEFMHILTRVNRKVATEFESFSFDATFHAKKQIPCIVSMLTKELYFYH
# Chain of Broad substrate specificity ATP-binding cassette transporter ABCG2 (Homo sapiens) (Q9UNQ0 whole entry, looked up): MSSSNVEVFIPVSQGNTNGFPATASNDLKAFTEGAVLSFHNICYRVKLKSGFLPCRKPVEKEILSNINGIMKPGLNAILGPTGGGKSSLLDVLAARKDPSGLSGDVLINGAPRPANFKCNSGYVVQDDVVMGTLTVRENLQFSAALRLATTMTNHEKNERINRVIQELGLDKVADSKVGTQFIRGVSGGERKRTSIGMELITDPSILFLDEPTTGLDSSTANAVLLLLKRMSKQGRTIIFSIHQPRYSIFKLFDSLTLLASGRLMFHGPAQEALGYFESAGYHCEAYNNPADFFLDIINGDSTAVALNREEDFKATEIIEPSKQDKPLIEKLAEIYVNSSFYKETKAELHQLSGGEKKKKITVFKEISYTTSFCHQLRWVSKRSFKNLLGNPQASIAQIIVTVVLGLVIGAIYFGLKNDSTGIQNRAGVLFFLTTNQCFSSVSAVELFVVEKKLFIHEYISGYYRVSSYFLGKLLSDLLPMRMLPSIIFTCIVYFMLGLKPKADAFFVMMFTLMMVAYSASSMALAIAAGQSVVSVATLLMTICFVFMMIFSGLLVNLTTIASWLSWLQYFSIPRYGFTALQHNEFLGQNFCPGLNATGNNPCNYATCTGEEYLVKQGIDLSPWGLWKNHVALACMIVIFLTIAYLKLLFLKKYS
smiles,measurement,setting,value
CCCCCCCCCCCCc1ccccc1,outcome,[1],inactive
same,outcome,[2],inactive
same,outcome,[3],inactive
same,outcome,[4],inactive
same,outcome,[5],inactive
same,outcome,[6],inactive
same,outcome,[7],inactive
same,outcome,[8],inactive
same,outcome,[9],inactive
same,outcome,[10],inactive
same,outcome,[11],inactive
same,outcome,[12],inactive
same,outcome,[13],inactive
same,outcome,[14],inactive
same,outcome,[15],inactive
same,outcome,[16],inactive
same,outcome,[17],inactive
same,outcome,[18],inactive
same,outcome,[19],inactive
same,outcome,[20],inactive
Cc1ccc(C)c(O)c1,outcome,[1],inactive
same,outcome,[2],inactive
same,outcome,[3],inactive
same,outcome,[4],inactive
same,outcome,[5],inactive
same,outcome,[6],inactive
same,outcome,[7],inactive
same,outcome,[8],inactive
same,outcome,[9],inactive
same,outcome,[10],inactive
same,outcome,[11],inactive
same,outcome,[12],inactive
same,outcome,[13],inactive
same,outcome,[14],inactive
same,outcome,[15],inactive
same,outcome,[16],inactive
same,outcome,[17],inactive
same,outcome,[18],inactive
same,AC50,[19],51.2 µM (active)
Fc1ccccc1[C@@H](F)COC1CCC(Nc2ncnc3[nH]ncc23)CC1 (stereo partly drawn),AC50,[1],81.7 µM (active)
same,outcome,[2],inactive
same,AC50,[3],71.1 µM (active)
same,AC50,[4],65.4 µM (active)
same,outcome,[5],inactive
same,outcome,[6],inactive
same,AC50,[7],34.1 µM (active)
same,AC50,[8],23.1 µM (active)
same,outcome,[9],inactive
same,AC50,[10],50 µM (active)
same,AC50,[11],50 µM (active)
same,AC50,[12],27.2 µM (active)
same,outcome,[13],inactive
same,AC50,[14],50 µM (active)
same,AC50,[15],30.7 µM (active)
same,outcome,[16],inactive
same,AC50,[17],24.9 µM (active)
same,outcome,[18],inactive
same,AC50,[19],29.1 µM (active)
same,outcome,[20],inactive
CCn1nc(Cc2ccccc2)cc1C1CCN(C[C@H]2C[C@H](N(C)[C@@H](C(=O)O)C(C)C)C[C@@H]2c2cccc(F)c2)CC1,outcome,[1],inactive
same,AC50,[2],50 µM (active)
same,outcome,[4],inactive
same,outcome,[5],inactive
same,AC50,[6],75.7 µM (active)
same,outcome,[7],inactive
same,AC50,[8],23.8 µM (active)
same,outcome,[9],inactive
same,outcome,[10],inactive
same,outcome,[11],inactive
same,AC50,[12],50 µM (active)
same,outcome,[13],inactive
same,outcome,[14],inactive
same,outcome,[15],inactive
same,outcome,[16],inactive
same,outcome,[17],inactive
same,outcome,[18],inactive
same,AC50,[19],79.9 µM (active)
CCCCC(CC)COC(=O)c1ccc(C(=O)OCC(CC)CCCC)cc1 (stereo not drawn),outcome,[1],inactive
same,outcome,[2],inactive
same,outcome,[4],inactive
same,outcome,[5],inactive
same,outcome,[6],inactive
same,outcome,[7],inactive
same,outcome,[8],inactive
same,outcome,[9],inactive
same,outcome,[10],inactive
same,outcome,[11],inactive
same,outcome,[12],inactive
same,outcome,[13],inactive
same,outcome,[14],inactive
same,outcome,[15],inactive
same,outcome,[16],inactive
same,outcome,[17],inactive
same,outcome,[18],inactive
same,outcome,[19],inactive
CCCC(=O)OCC,outcome,[1],inactive
same,outcome,[2],inactive
same,outcome,[4],inactive
same,outcome,[5],inactive
same,outcome,[6],inactive
same,outcome,[7],inactive
same,outcome,[8],inactive
same,outcome,[9],inactive
same,outcome,[10],inactive
same,outcome,[11],inactive
same,outcome,[12],inactive
same,outcome,[13],inactive
same,outcome,[14],inactive
same,outcome,[15],inactive
same,outcome,[16],inactive
same,outcome,[17],inactive
same,outcome,[18],inactive
same,outcome,[19],inactive
